Source: PubChem BioAssay AID540303 (National Center for Advancing Translational Sciences (NCATS), 2011)
Out of some 330,000 compounds screened, about 1,000 (0.3%) were called active. Not shown: some 3% with an inconclusive outcome. The call rests on the fitted dose curve; in most records, active means well fitted inhibition curve with a large enough effect; inconclusive means small, poorly fitted or top-dose-only effect; inactive means no such curve, though single readings can be large or run the other way; tested in mouse RAW 264.7 cells. The list comes from a sample in which actives are over-represented; it also holds similar structures and randomly drawn compounds.

Assay: qHTS for Inhibitors of Cell Surface uPA Generation; further: nearly all actives have a fitted effect of over 55% in size
Settings: cell surface uPA generation assay; series mostly up to 38.3 µM; activity change, negative = inhibition: at the top concentration
Text: The overall objective of this project is to perform a quantitative high throughput screen (qHTS) to identify novel compounds that inhibit the generation of cell surface urokinase activity. The urokinase plasminogen activator (uPA) is one of the two primary endogenous systems that mediate plasminogen activation into plasmin. Members of this system, including uPA and its receptor (uPAR), are overexpressed in several malignant tumors. This system plays a major role in adhesion, migration, invasion and metastasis of cancer cells. Small molecule inhibitors of the uPA system will serve as probes to understand the molecular mechanisms of the uPA cascade and better understanding the microenvironmental circumstances that facilitate the activation of plasminogen by uPA, and finally may provide novel candidate agents for anticancer drug therapy.
[…] […] Upon inhibition of the uPA activation cascade, the subsequent cell surface uPA activity-dependent translocation of LF into the cytoplasm is inhibited. ATP-Lite is used to measure intracellular ATP concentrations, which remain increased if LF entry into the cytoplasm is inhibited. This validation assay was performed using a small set of validation compounds.
NIH Chemical Genomics Center [NCGC]
NIH Molecular Libraries Probe Centers Network [MLPCN]
Assay Submitter (PI): Thomas Bugge, National Institute of Dental and Craniofacial Research, NIH
Cultured RAW 264.7 were dispensed into 1536-well clear bottom, white walled tissue culture plates at a density of 4000 cells/well and were incubated overnight (12-16 h) at 37 C in a 5% CO2 incubator. Serially diluted compounds in 23 nl DMSO were added to cells. […] Compound and reagent-treated plates were incubated for 24 h at 37 C in a 5% CO2 incubator. Perkin Elmer ATPlitetrade mark 1 step (3 ul) was then added to each well. Luminescence was detected using a Perkin Elmer ViewLuxtrade mark plate reader.
1.Dispensing RAW 264.7 cells into 1536-well, white walled tissue culture plates at a density of 4000 cells/well (4 uL).
2.Incubation at 37 C in a 5% CO2 incubator overnight.
3.Serially diluting compounds (1:5 serial dilution; 0.0024 uM to […] final concentration) in 23 nl DMSO.
5.Incubating the compound and reagent-treated plates for 24 hours at 37 C in a 5% CO2 incubator.
6.Adding ATP-Lite (3 ul).
7.Reading plates by ViewLux with an exposure length of 5 seconds.
On the % scale 0 is the no-effect control and ±100 the full control effect; potency means the concentration at half of the fitted maximal effect.

Row | Structure (SMILES) | activity change, negative = inhibition | Potency
1 | COc1ccc(C(=O)NC2=NCCS2)c(OC)c1 | -9.96% (inactive) | –
2 | COc1ccc(C2NCCCC2c2ccccc2)cc1 (configuration not stated) | 6.59% (inactive) | –
3 | Cc1oc2c(c1C(=O)N1CCOCC1)C(=O)c1ccccc1C2=O | – | 2510 nM (active)
4 | O=C(CNC(=O)[C@@H]1Cc2ccccc2CN1)NC1CCCCC1 | -5.14% (inactive) | –
5 | CC(=O)c1cccc(-c2ccc(CN3C(CC(C)C)C(=O)N(Cc4cn(CC5CCCCC5)nn4)CCS3(=O)=O)cc2)c1 (configuration not stated) | -6.78% (inactive) | –
6 | CCN(CC)CCNC(=O)c1ccc(NC(=O)c2cc(-c3ccncc3)nc3ccccc23)cc1 | – | 10000 nM (active)
7 | Oc1cccc(/C=N/Nc2ccc(Cl)nn2)c1O | – | 2820 nM (active)
8 | CC(C)Cn1cnc2c(SCc3ccc(Cl)cc3)nc(N)nc21 | 2.74% (inactive) | –
9 | O=C(Nc1ccc(S(=O)(=O)Nc2nccs2)cc1)c1cc(-c2ccncc2)nc2ccccc12 | 1.2% (inactive) | –
10 | Cc1ccc(S(=O)(=O)CCC(=O)OCC(=O)N(C)Cc2ccccc2)cc1 | 4.47% (inactive) | –
11 | CC(NC(=O)CCC(=O)N1CCN(S(=O)(=O)c2ccc(Cl)cc2)CC1)c1ccccc1 (configuration not stated) | -7.34% (inactive) | –
12 | CN(C(=O)c1cccc(NC(=O)Cc2cccc(NC(=O)C3CCCN(C(=O)C4CC4)C3)c2)c1)C1CCC1 (configuration not stated) | 14.2% (inactive) | –
13 | Cc1cc(C)c(C=NNc2nc3c([nH]2)c(=O)n(C)c(=O)n3C)c(C)c1 | 0.257% (inactive) | –
14 | COC(=O)Cc1nc2c(N)nc(N)nc2[nH]c1=O | 5.49% (inactive) | –
15 | Cc1ccccc1-c1ccc(Nc2ccc(C(=O)N3CCOCC3)cc2)nn1 | -5.32% (inactive) | –
16 | C/C(=N\Nc1ccc(Cl)nn1)c1ccccc1O | 0.477% (inactive) | –
17 | CCc1ccc(C(=O)C(C)OC(=O)CN2C(=O)NC3(CCCC3)C2=O)cc1 (configuration not stated) | -1.56% (inactive) | –
18 | COc1ccc(Br)cc1/C=N/Nc1ccc(S(=O)(=O)Nc2ccccc2C(=O)O)cc1[N+](=O)[O-] | 4.32% (inactive) | –
19 | COc1cccc(/C=N/Nc2ccc(S(=O)(=O)Nc3ccccc3C(=O)O)cc2[N+](=O)[O-])c1O | 0.183% (inactive) | –
20 | CC1CCN(c2ccc(C(=O)NCc3ccc4c(c3)OCO4)cc2[N+](=O)[O-])CC1 | 1.21% (inactive) | –
21 | C[C@H](NC(=O)[C@@H]1Cc2ccccc2CN1C(=O)OC(C)(C)C)C(=O)NC1CCCC1 | 4.21% (inactive) | –
22 | CCCCCCCCNS(=O)(=O)CCNC1CCCCC1 | 6.43% (inactive) | –
23 | COc1ccc(C(=O)O/N=C(\N)c2ccccn2)cc1[N+](=O)[O-] | -7.26% (inactive) | –
24 | NC(=S)NN=C1CCCC(C(F)(F)F)C1 (configuration not stated) | -2.84% (inactive) | –
25 | O=C(Cc1ccc(Cl)cc1)NC1CCS(=O)(=O)C1 (configuration not stated) | 0.7% (inactive) | –
26 | O=C(NCCCn1ccnc1)c1ccccc1F | 1.64% (inactive) | –

Row | Structure (SMILES) | activity change, negative = inhibition | Potency
27 | COc1cccc(/C=C/C(=O)Nc2ccc3c(c2)OCCO3)c1 | – | 2820 nM (active)
28 | COc1ccc(-c2ccc3c(c2)[C@@H]2C[C@H](N(C)S(=O)(=O)c4ccccc4)[C@H]([C@H](C)O)C(=O)N2CC3)cc1 | -19.2% (inactive) | –
29 | Cc1ccc2c(c1)C1CN(C)CCC1N2S(=O)(=O)c1cccc(F)c1 (configuration not stated) | -0.281% (inactive) | –
30 | O=C(Nc1ncccc1O)c1ccc(S(=O)(=O)N2CCCCCC2)cc1 | 0.388% (inactive) | –
31 | NN=C(NN=Cc1ccccc1)c1ccccc1 | -1.74% (inactive) | –
32 | CCCCCOc1ccc(CSC2=NCCN2)cc1[N+](=O)[O-] | – | 10000 nM (active)
33 | O=C(Nc1ncccc1O)c1ccc(S(=O)(=O)N2CCCC2)cc1 | – | 7940 nM (active)
34 | O=C(Cc1ccc(S(=O)(=O)N2CCOCC2)s1)Nc1ccc(Br)c(C(F)(F)F)c1 | -17.8% (inactive) | –
35 | Cn1cc(C2OC(=O)c3ccccc32)c2ccccc21 (configuration not stated) | -8.76% (inactive) | –
36 | Nc1ncnc2c1cnn2C1CC(O)C(CO)O1 (configuration not stated) | 1.67% (inactive) | –
37 | CC1CN(Cc2ccccc2)C(=S)NC1=O (configuration not stated) | 1.89% (inactive) | –
38 | CC1(C)CC(N2CCN(C(c3ccccc3)c3ccccc3)CC2)=CC(=[N+]2CCCCC2)C1 | – | 1120 nM (active)
39 | COc1cccc(CNC(=O)c2nnn(CC(=O)Nc3cc(Cl)ccc3C)c2N)c1 | -7.07% (inactive) | –
40 | C=CCCC(=O)N1C[C@H]2CON(C)[C@H]2C[C@H]1c1cccc(Nc2ccccc2)c1 | 15.4% (inactive) | –
41 | CCOc1ccccc1NC(=S)C(=C([O-])c1ccc2c(c1)OCCO2)[n+]1ccc(CC)cc1 | -8.87% (inactive) | –
42 | CCOc1ccccc1N1CCN(C(=O)c2ccc3[nH]c(C)c(C)c3c2)CC1 | – | 2510 nM (active)
43 | CNN/C(N=Cc1ccc([N+](=O)[O-])s1)=N\S(=O)(=O)c1cc(C)c(Cl)cc1SCc1ccccc1 | -1.55% (inactive) | –
44 | COc1ccc(C(=O)Nc2cccc(NC(=O)c3ccc(OC)cc3OC)n2)c(OC)c1 | 10.8% (inactive) | –
45 | COc1ccc(S(=O)(=O)N2C[C@H]3CON(C)[C@H]3C[C@H]2c2cccc(Br)c2)cc1 | -0.931% (inactive) | –
46 | O=C(/C=C\c1ccc2c(c1)OCO2)NC1(C(=O)Nc2ccc3c(c2)OCCO3)CCCCC1 | 11.7% (inactive) | –
47 | O=S(=O)(Cc1ccc(Cl)cc1Cl)c1ccc(Cl)cc1 | -13.8% (inactive) | –
48 | CCCNC(=O)c1onc(CSc2ccc(F)cc2)c1C(=O)NC(C)C | 9.02% (inactive) | –
49 | CC1=CC(=NNS(=O)(=O)c2ccc([N+](=O)[O-])cc2)CC(C)(C)C1 | -2.04% (inactive) | –
50 | Cn1c(CCN2CCCCCC2)nc2cc(NC(=O)Nc3ccccc3)ccc21 | -5.98% (inactive) | –
51 | Cc1ccc(OCCNC(=O)c2cccc(S(=O)(=O)N3CCN(Cc4ccccc4)CC3)c2)cc1 | 0.842% (inactive) | –
52 | Cc1ccc(C(=O)N2CCN(C(=O)N3CCOCC3)CC2)cc1 | 1.5% (inactive) | –
